Read-out in assay [1]: X-box binding protein 1 (XBP1), XBP1 (gene 7494)
Put plainly: LTEA_HepaRG_XBP1: Life Technologies and Expression Analysis (LTEA) Assay for X-box binding protein 1 (XBP1) using HepaRG (AID 2283540; active = hit-call score of the fitted dose curve at least 0.9, where 1 is the maximum; inactive = score below 0.9). Particulars: mRNA level, 48 h; actives raise or lower the signal. In short, it runs like this:
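Differentiated human HepaRG cells in serum-free induction medium were exposed in duplicate for 48 h to eight half-log concentrations up to 100 uM in 0.5% DMSO. XBP1 mRNA was quantified by qRT-PCR, normalised to ACTB, GAPDH and POLR2A, with bidirectional fitting against DMSO.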

Assay [2] is described as follows: LTEA_HepaRG_LDH_cytotoxicity: Cytotoxicity Assessment in the Life Technologies and Expression Analysis (LTEA) Assay (AID 2283563).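 For AC50: LDH activity released into spent culture medium as a marker of cell death.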 In short, it runs like this: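 Differentiated human HepaRG cells, plated 48 h beforehand, were switched to serum-free induction medium and exposed for 48 h to eight half-log concentrations (top 100 uM) in 0.5% DMSO. LDH was measured in spent medium; activity was fitted relative to DMSO vehicle.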

Assay [3] is described as follows: ATG_XTT_Cytotoxicity: Cytotoxicity Assessment in the Attagene TRANS-FACTORIAL HepG2 Assay (AID 2283584). The method, boiled down: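 HepG2 human liver cells, transiently transfected with multiple GAL4-UAS reporter units, were dosed and read at 24 h by XTT as cell number. Loss of signal was fitted relative to DMSO negative control baseline.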
Assay [4] is described as follows: TOX21_p53_BLA_p2_viability: Viability Assessment in the Tox21 HCT-116 p53 Agonism Beta-lactamase Assay, Phase 2 (AID 2283591).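 Note: compound exposure lasted 16 h at 37 °C; actives lower the ATP signal meaning cytotoxicity.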 In short, it runs like this:
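HCT-116 p53-bla cells (4000/well) rested 5 h at 37C, then received compounds in DMSO (217-fold dilution) for 16 h at 37C, 5% CO2. After the CCF4 read, CellTiter-Glo was added; ATP luminescence was read after 30 min at room temperature.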

The target in assay [5] is Cellular tumor antigen p53 (Homo sapiens) (UniProt P04637). Put plainly: TOX21_p53_BLA_p2_ratio: Tox21 HCT-116 p53 Agonism Beta-lactamase Assay, Ratio, Phase 2 (AID 2283592). The method, boiled down:
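HCT116 cells carrying a p53-responsive beta-lactamase reporter were plated, incubated 5 h at 37C, then dosed with compounds in DMSO (217-fold dilution) for 16 h. CCF4-AM substrate was added for 2 h at room temperature; the 460/530 nm emission ratio gave gain-of-signal activity relative to DMSO.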

A short description of assay [6]: TOX21_p53_BLA_p3_viability: Viability Assessment in the Tox21 HCT-116 p53 Agonism Beta-lactamase Assay, Phase 3 (AID 2283593).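 Note: cells exposed to compound for 16 h before reading.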 In short, it runs like this:
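HCT-116 cells (4000/well) rested 5 h at 37C, then got DMSO compounds by pin tool (217-fold dilution) for 16 h at 37C, 5% CO2. After the bla read, CellTiter-Glo was added and luminescence read at 30 min, room temperature.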

Assay [7] addresses Cellular tumor antigen p53 (Homo sapiens) (UniProt P04637). As to the kind of experiment: TOX21_p53_BLA_p3_ratio: Tox21 HCT-116 p53 Agonism Beta-lactamase Assay, Ratio, Phase 3 (AID 2283596). The method, boiled down: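 HCT116 p53-bla cells (4000/well) given compound in DMSO (217-fold dilution) after 5 h, incubated 16 h at 37C. CCF4-AM substrate 2 h at room temperature; 460/530 nm emission ratio, gain fitted against DMSO.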

The nature of assay [8]: TOX21_p53_BLA_p4_viability: Viability Assessment in the Tox21 HCT-116 p53 Agonism Beta-lactamase Assay, Phase 4 (AID 2283597).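 Note: hits lower the luminescence signal meaning cytotoxicity.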 In short, it runs like this: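 HCT116 p53-bla cells (4000/well) rested 5 h at 37C, then received compounds in DMSO (217-fold dilution) for 16 h at 37C, 5% CO2. CellTiter-Glo was added after the CCF4-AM read, and luminescence was read after 30 min at room temperature.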

Assay [9] can be described thus: TOX21_p53_BLA_p5_viability: Viability Assessment in the Tox21 HCT-116 p53 Agonism Beta-lactamase Assay, Phase 5 (AID 2283600). The method, boiled down: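 Cells were plated at 4000/well, rested 5 h at 37C, then given compounds in DMSO (217-fold dilution) for 16 h at 37C, 5% CO2. Following the CCF4-AM beta-lactamase read, CellTiter-Glo was added and luminescence was read after 30 min at room temperature.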

Assay [10] addresses Cellular tumor antigen p53 (Homo sapiens) (UniProt P04637). As to the kind of experiment: TOX21_p53_BLA_p4_ratio: Tox21 HCT-116 p53 Agonism Beta-lactamase Assay, Ratio, Phase 4 (AID 2283601). In short, it runs like this:
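HCT116 cells carrying an inducible beta-lactamase reporter were plated at 4000 cells/well, rested 5 h, then exposed to compounds in DMSO (217-fold dilution) for 16 h at 37C. CCF4-AM substrate was loaded 2 h at room temperature; 460/530 nm emission ratio scored gain-of-signal versus DMSO.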

Assay [11] is described as follows: Tanguay_ZF_120hpf_MORT_legacy: (Legacy) Oregon State University Tanguay Lab 120 Hour Post-fertilization zebrafish Assay for Mortality (AID 2283633). In short, it runs like this:
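Dechorionated Tropical 5D wild-type zebrafish embryos, one per well from 6 hpf, were statically exposed at 28C in the dark until 120 hpf (0.64% DMSO final). Mortality was scored as present/absent by brightfield microscopy, fitted positively versus DMSO.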

The nature of assay [12]: Tanguay_ZF_120hpf_YSE_legacy: (Legacy) Oregon State University Tanguay Lab 120 Hour Post-fertilization zebrafish Assay for Yolk Sac Edema (AID 2283634). The method, boiled down:
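Tropical 5D wild-type embryos, dechorionated with pronase at 4 hpf, were exposed singly from 6 hpf to 120 hpf under static, sealed, dark conditions at 28C with 0.64% DMSO final. Yolk sac edema was scored present/absent by brightfield microscopy.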

Assay [13] is described as follows: Tanguay_ZF_120hpf_AXIS_legacy: (Legacy) Oregon State University Tanguay Lab 120 Hour Post-fertilization zebrafish Assay for Body Axis Malformation (AID 2283635).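 For AC50: potency for an increased fraction of larvae scored with body axis malformation.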 In short, it runs like this: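 Tropical 5D wild-type zebrafish embryos, dechorionated with pronase at 4 hpf, were placed singly in wells at 6 hpf and exposed statically to test chemical (0.64% DMSO final) at 28C until 120 hpf, then scored by brightfield for body axis defects.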

Assay [14] is described as follows: Tanguay_ZF_120hpf_OTIC_legacy: (Legacy) Oregon State University Tanguay Lab 120 Hour Post-fertilization zebrafish Assay for Otic Vesicle Malformation (AID 2283639). In short, it runs like this:
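Embryos from 5D wild-type adults exposed in plates; DMSO 0.64% v/v final. Sealed, light-protected, 28C, static to 120 hpf. Otic vesicle malformation recorded as binary endpoint; gain-of-signal fitted vs DMSO.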

A short description of assay [15]: Tanguay_ZF_120hpf_PE_legacy: (Legacy) Oregon State University Tanguay Lab 120 Hour Post-fertilization zebrafish Assay for Pericardial Edema (AID 2283640).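 For AC50: potency for increased incidence of pericardial edema versus DMSO baseline.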 The method, boiled down:
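Tropical 5D wild-type zebrafish embryos were exposed statically to 120 hpf at 28C, sealed and foil-covered, in 0.64% DMSO final. Pericardial edema was scored present/absent by brightfield microscopy; dead embryos were not scored.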

Assay [16] in a line: Tanguay_ZF_120hpf_BRAI_legacy: (Legacy) Oregon State University Tanguay Lab 120 Hour Post-fertilization zebrafish Assay for Brain Malformation (AID 2283641). In short, it runs like this: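 Tropical 5D wild-type zebrafish embryos were exposed statically in sealed, foil-covered plates at 28C until 120 hpf, with 0.64% (vol/vol) final DMSO. Brain malformation was scored present/absent by brightfield microscopy, relative to DMSO baseline.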

Assay [17] concerns the target Cellular tumor antigen p53 (Homo sapiens) (UniProt P04637). As to the kind of experiment: TOX21_p53_BLA_p5_ratio: Tox21 HCT-116 p53 Agonism Beta-lactamase Assay, Ratio, Phase 5 (AID 2283599). In short, it runs like this: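 HCT-116 cells carrying a p53-inducible beta-lactamase reporter were seeded at 4000 cells/well and dosed after 5 h with compound in DMSO (217-fold dilution). After 16 h at 37C, CCF4-AM substrate was added for 2 h, and the 460/530 nm emission ratio was scored as gain-of-signal versus DMSO.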

A short description of assay [18]: Tanguay_ZF_120hpf_EYE_legacy: (Legacy) Oregon State University Tanguay Lab 120 Hour Post-fertilization zebrafish Assay for Eye Malformation (AID 2283636).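 Note: binary presence or absence of eye malformation scored by brightfield in 120 hpf larvae.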 In short, it runs like this: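 Dechorionated wild-type Tropical 5D zebrafish embryos were exposed statically from 6 hpf, one per well, to 120 hpf at 28C in sealed, foil-covered plates with 0.64% DMSO. Eye malformation was scored present/absent by brightfield microscopy against DMSO controls.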

The nature of assay [19]: Tanguay_ZF_120hpf_JAW_legacy: (Legacy) Oregon State University Tanguay Lab 120 Hour Post-fertilization zebrafish Assay for Jaw Malformation (AID 2283638). In short, it runs like this: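 Tropical 5D wild-type embryos, dechorionated with pronase at 4 hpf, were placed singly per well at 6 hpf and statically exposed at 28C until 120 hpf (0.64% DMSO final). Jaw malformation scored as present/absent by brightfield microscopy at 120 hpf, analyzed relative to DMSO.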

Values joined by “and” are separate entries in the source; they are usually repeats but may differ in a detail not shown here. Equal values may be shown once. Results filed as inconclusive are left out. Some compounds were tested as several samples or in several runs, with calls that do not always agree. Active and inactive are the calls of the source. Rule for the calls, unless noted: active = hit-call score of the fitted dose curve at least 0.9, where 1 is the maximum; inconclusive = response in the unintended direction; inactive = score below 0.9.

Cellular tumor antigen p53 (Homo sapiens), sequence (P04637 whole entry, looked up): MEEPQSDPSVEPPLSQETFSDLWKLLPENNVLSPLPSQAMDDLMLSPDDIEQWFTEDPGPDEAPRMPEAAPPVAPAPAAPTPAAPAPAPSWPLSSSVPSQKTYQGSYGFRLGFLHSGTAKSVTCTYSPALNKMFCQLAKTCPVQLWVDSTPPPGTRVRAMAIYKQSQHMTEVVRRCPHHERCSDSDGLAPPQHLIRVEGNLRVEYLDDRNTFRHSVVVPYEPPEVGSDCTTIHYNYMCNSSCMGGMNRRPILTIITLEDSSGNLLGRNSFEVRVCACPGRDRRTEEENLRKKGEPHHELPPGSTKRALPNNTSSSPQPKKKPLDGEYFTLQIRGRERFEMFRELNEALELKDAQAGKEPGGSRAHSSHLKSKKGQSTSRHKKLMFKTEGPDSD

In the case of `CCCCCc1ccc(N)cc1`, the compound was classed as inactive in [1], in [2], in assay [3], in assay [4], in assay [5] and in assay [6]. Besides, the result in assay [7], in assay [8], in [9], in assay [10], in assay [11] and in assay [12] was inactive. In addition, the call in [13], in [14], in assay [15] and in assay [16] was inactive.

The term AC50 denotes the concentration at which the activity in the assay is half-maximal. `CCN(CC)C(=O)c1cc(S(=O)(=O)Cc2ccccc2)c(N2CCC(c3ccccc3)CC2)cc1N(CC)CCN(C)C`: the AC50 in assay [1] is 28.8 µM (active); in [2], 31.1 µM (active); in [4] it was 29.4 µM (active) and 33.5 µM (active); in assay [6] it was 30.3 µM (active); in assay [8], 17.9 µM (active) and 25.1 µM (active); in assay [9] it was 40.1 µM (active). Also, the AC50 in assay [10] was 32.6 µM (active) and 42.6 µM (active); in [13] it was 18.2 µM (active); in assay [16], 13.8 µM (active). Besides, the outcome in assay [5], in assay [6], in assay [7], in [17], in [12] and in assay [18] was inactive. For the same compound, the result in [19], in assay [14] and in assay [15] was inactive.

As for `O=c1c(-c2ccc(O)cc2)coc2cc(O)cc(O)c12`, the compound was called inactive in assay [1], in assay [2], in assay [3], in [4], in assay [5] and in assay [6]. The outcome in assay [7], in [8], in [17], in assay [9], in [10] and in [12] was inactive. Further, the compound was classed as inactive in [13], in assay [18], in [19], in assay [14], in assay [15] and in assay [16]. In addition, in [5], the AC50 is 18 µM (active).

Consider `Cc1c2ccccc2c(C)c2c1ccc1ccccc12`, for which the compound was classed as inactive in assay [1], in [2], in [4], in [6], in assay [8] and in assay [17]. Moreover, the outcome in assay [9], in [11], in assay [12], in assay [13], in assay [18] and in assay [19] was inactive. Moreover, the compound was classed as inactive in [14] and in assay [16]. For the same compound, the AC50 in assay [5] was 14.6 µM (active) and 37.7 µM (active); in assay [6], 61.5 µM (active); in assay [7], 29.5 µM (active) and 52.5 µM (active); in assay [8], 56.3 µM (active); in [17], 41.7 µM (active); in assay [10], 43.2 µM (active) and 30.5 µM (active). The AC50 in assay [15] was 4.18 µM (active).

The values are drawn from PubChem BioAssay (EPA / NIEHS).
